# Screening data deposited in PubChem BioAssay by NMMLSC.
# A selection: hits, their analogues and other compounds. The true share with any hit is near 0.96%.
# FPR ligand: binds the human formylpeptide receptor FPR; 24,000 tested, 0.74% active; inhibition, % (concentration not given with the values); FPR-expressing cells, fluorescent ligand binding, flow cytometry; P21462;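 note: 0% = buffer wells and 100% = receptor blocker peptide wells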
# Target sequence (P21462 whole entry, looked up): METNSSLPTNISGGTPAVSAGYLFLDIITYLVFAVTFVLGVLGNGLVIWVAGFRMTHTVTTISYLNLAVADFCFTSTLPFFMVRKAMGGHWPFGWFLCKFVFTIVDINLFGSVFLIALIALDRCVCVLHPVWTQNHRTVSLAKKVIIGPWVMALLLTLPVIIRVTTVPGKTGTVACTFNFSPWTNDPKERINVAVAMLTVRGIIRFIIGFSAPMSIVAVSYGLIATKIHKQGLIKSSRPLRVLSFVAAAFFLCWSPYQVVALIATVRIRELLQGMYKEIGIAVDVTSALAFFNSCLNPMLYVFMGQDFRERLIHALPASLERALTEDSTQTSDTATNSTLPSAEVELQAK
# FPRL1 ligand: binds the human formylpeptide receptor-like-1 FPRL1 | P25090 | FPRL1-expressing cells, fluorescent ligand binding inhibition, flow cytometry | inhibition, % (no concentration beside the values) | 24,000 tested, 0.3% active | AID 441;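 note: 0% = buffer alone and 100% = receptor blocker peptide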
# S aureus QS inh: inhibitors of bacterial quorum sensing in S. aureus. S. aureus RN6390 RNAIII-GFP reporter, AIP-induced, flow cytometry 3 h. inhibition, % at 2 µM. 24,000 tested, 0.3% active;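 active = share of bacteria positive for the green fluorescent reporter and its mean brightness both inhibited by 50% or more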;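 note: 0% = AIP-stimulated control and 100% = unstimulated bacteria without AIP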
# Numbers without * were called inactive; x = no result shown. Cut-off read from the data, not from the text of the source, unless noted: active = inhibition above about 30%; inconclusive = no clear call, values can overlap the other calls; inactive = below that.
SMILES,FPR ligand,FPRL1 ligand,S aureus QS inh
COC(=O)c1ccccc1OCC(=O)NC1CCCCC1,-2,-5,0
O=C1NC(=O)C2(CCC(C(=O)O)C2)N1 (configuration not stated),1,3,-2
Cc1nc2c(C#N)c[nH]n2c(=O)c1Cc1ccccc1,40*,-7,x
CCOC(=O)c1sc(NC(=O)CSc2nnc3c4ccccc4n(CC)c3n2)nc1C,-8,-1,-1
COc1ccc(NC(=O)C2CCCN(S(=O)(=O)c3cccc4cccnc34)C2)c(OC)c1 (configuration not stated),2,-3,-3
O=C(C1=C(O)C(=O)N(CC2CCCO2)C1c1cccnc1)c1ccco1 (configuration not stated),39*,-6,x
CC(C)CCOP(=O)(c1ccc(N(C)C)cc1)C(O)c1ccccc1F (configuration not stated),6,0,82*
CCOCC(=O)Nc1nc2ccc(OC)cc2s1,0,0,0
CCOc1ccc(C2C(C(=O)c3ccco3)=C(O)C(=O)N2Cc2cccnc2)cc1 (configuration not stated),50*,5,x
COc1cccc(C2C(C(=O)c3cc4cccc(OC)c4o3)=C(O)C(=O)N2c2cc(C)on2)c1OC (configuration not stated),12,-4,x
COc1ccc(-c2cc(C(F)(F)F)nc(N3CCN(Cc4ccccc4)CC3)n2)cc1OC,8,75*,3
Cc1nc2c(ccc3nc(NC(=O)c4ccc5c(c4)OCCO5)sc32)s1,3,0,57*
Cc1ccc(C)c2[nH]c(=O)c(CN(CCN3CCCC3)C(=O)Nc3cccc(Cl)c3)cc12,-2,-3,84*
CCOc1ccc(C2C(C(=O)c3cccs3)=C(O)C(=O)N2CCCn2ccnc2)cc1 (configuration not stated),30*,8,x
O=C(NCSc1ccncn1)c1ccccc1,-1,19,2
COc1cccc(C2C(C(=O)c3cccs3)=C(O)C(=O)N2c2cc(C)on2)c1 (configuration not stated),12,5,x
Cc1cc(NC(=O)CSc2nnc(Cn3c(=O)sc4ccccc43)n2-c2ccccc2C)no1,36*,16,-2
Cc1nc2ccc3nc(NC(=O)c4ccc5c(c4)OCCO5)sc3c2s1,3,2,-5
Cc1cccc(N2CCN(C(=O)c3cn(C)c(=O)c4c3c3ccccc3n4C)CC2)c1C,-4,-7,-2
CC1(C(=O)NC2CCCC2)CCC(=O)N1Cc1ccccc1 (configuration not stated),-4,2,-1
C=CCOc1ccc(C2C(C(=O)c3ccco3)=C(O)C(=O)N2Cc2cccnc2)cc1 (configuration not stated),25,25,-1
CSCCC(NC(=O)c1occc1C)C(=O)O (configuration not stated),1,4,0
O=C(NC1CCCCC1)c1noc2c1CCCCC2,5,2,-3
COc1ccc(OC)c(C2N(c3ccc(Cl)cc3)C(=O)C3CCCN32)c1 (configuration not stated),-3,0,5
CC1CCCC(C)N1CCCNC(=O)Cn1cc2c(n1)CCCC2 (configuration not stated),1,2,-2
SMILES,FPR ligand,FPRL1 ligand,S aureus QS inh
CCCCC(=O)Nc1ccc2c3c(cccc13)C(=O)N2CC,6,7,0
CCCOc1ccc(/C(O)=C2/C(=O)C(=O)N(CCCn3ccnc3)C2c2ccco2)cc1 (configuration not stated),4,2,x
COc1ccc(/C(O)=C2/C(=O)C(=O)N(Cc3ccco3)C2c2cccs2)cc1 (configuration not stated),8,-6,x
COC(=O)c1cc2ccsc2n1CC(=O)N(C)c1ccccc1,-2,-3,0
COc1cccc2cc(C(=O)C3=C(O)C(=O)N(Cc4ccco4)C3c3cccnc3)oc12 (configuration not stated),34*,30,x
CCC(=O)N1c2ccc(S(=O)(=O)N(CCO)Cc3ccccc3)cc2CC1C (configuration not stated),4,-6,1
CSc1nc2ccc3nc(NC(=O)c4cccs4)sc3c2s1,6,-7,0
O=C(Nc1ccc(F)cc1)c1oc2ccccc2c1NC(=O)C1CCCC1,-3,4,13
COc1cc(C2C(C(=O)c3cccs3)=C(O)C(=O)N2Cc2ccco2)cc(OC)c1OC (configuration not stated),83*,27,x
COC(=O)c1ccc(C2/C(=C(/O)c3ccc(OC)cc3)C(=O)C(=O)N2Cc2ccco2)cc1 (configuration not stated),38*,5,x
COc1ccc2ccccc2c1C1CC(=O)N2CN(C3CCCCC3)CSC2=C1C#N (configuration not stated),64*,2,-2
COCCCN1C(=O)C(O)=C(C(=O)c2ccco2)C1c1cccc(Br)c1 (configuration not stated),70*,-7,x
Cc1[nH]n2c(=O)c3c(nc2c1-c1ccccc1)CCCC3,11,0,x
Cc1cccc(-n2c(C)nc3c(cnn3-c3ccc(F)cc3)c2=O)c1,4,-8,0
COc1ccc2oc(=O)c(C(=O)N3CCN(C45CC6CC(CC(C6)C4)C5)CC3)cc2c1,-1,11,8
COc1ccc(C2C(C(=O)c3ccco3)=C(O)C(=O)N2CCc2ccccc2)cc1OC (configuration not stated),80*,-6,x
O=C(NC1CCCCC1)C1CCCN1C(=O)NCc1ccccc1 (configuration not stated),-3,1,1
Cc1cc(C)cc(-n2nnc(C(=O)NCc3ccccc3)c2N)c1,0,0,1
